The values below come from PubChem BioAssay (EPA / NIEHS).

A word on the AC50: it is the concentration at which the activity in the assay is half-maximal.

The nature of experiment [1]: ACEA_AR_agonist_AUC_viability: ACEA Biosciences xCELLigence Real-Time Cell Analysis on Androgen Receptor Agonism for Viability (AID 2283775).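 As to AC50: viability read 80 hours after compound addition.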 The method, boiled down:
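Viability endpoint from xCELLigence impedance in 22Rv1 prostate cells at 80 h. Eight-point series, 100 uM maximum final.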

Experiment [2] can be described thus: ACEA_AR_antagonist_AUC_viability: ACEA Biosciences xCELLigence Real-Time Cell Analysis on Androgen Receptor Antagonism for Viability (AID 2283776).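 Also: 22Rv1 human prostate cancer cells growing on impedance electrode plates; hits lower the growth signal relative to DMSO meaning cytotoxicity.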 The gist of the method: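 Impedance read-out (RT-CES): area under growth curve at 80 h post-dose, loss of signal scored vs DMSO baseline. 22Rv1 cells; 8-pt 1:4 series, top 100 uM final, ≤0.5% DMSO; biological duplicate.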

Experiment [3] is described as follows: ACEA_ER_AUC_viability: ACEA Biosciences xCELLigence Real-Time Cell Analysis on Estrogen Receptor Agonism for Viability (AID 2283782).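 Also: hit means loss of impedance signal meaning reduced cell growth or viability.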 The gist of the method:
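Read-out: real-time electrical impedance (RT-CES) area under curve, loss of signal taken as reduced viability, normalized to DMSO baseline. T-47D cells, charcoal-stripped serum medium, compounds up to 100 uM final, continuous exposure, 80 h.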

Experiment [4] concerns zebrafish Androgen Receptor (AR), gene 100005148. Briefly: ATG_zfAR_XSP1: Attagene TRANS-FACTORIAL Multi-Species (XSP1) HepG2 Assay for zebrafish Androgen Receptor (AR) (AID 2283771). The gist of the method: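 Gain-of-signal versus DMSO was measured as reporter transcripts quantified by RT-PCR, fluorescent labelling and capillary electrophoresis after 24 h chemical exposure. The cells were HepG2 expressing a chimeric zebrafish AR-GAL4, co-stimulated with 3 nM 6-alpha-fluorotestosterone.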

The target of experiment [5] is zebrafish Estrogen Receptor (ESR1), esr1 (gene 259252) (UniProt P57717). Kind of experiment: ATG_zfER1_XSP1: Attagene TRANS-FACTORIAL Multi-Species (XSP1) HepG2 Assay for zebrafish Estrogen Receptor (ESR1) (AID 2283772). The method, boiled down:
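Reporter mRNA induction, gauged via RT-PCR/capillary electrophoresis fluorescence relative to DMSO controls, in HepG2 cells transiently carrying GAL4-UAS reporter units; 24 h dosing.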

For experiment [6], the system named is zebrafish Estrogen Receptor (ESR2B), gene 317733. Briefly: ATG_zfER2b_XSP1: Attagene TRANS-FACTORIAL Multi-Species (XSP1) HepG2 Assay for zebrafish Estrogen Receptor (ESR2B) (AID 2283773). The method, boiled down: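 Multiplexed TRANS format in transfected HepG2 liver cells, chimeric NR-Gal4 from zebrafish ESR2B. 24 h dosing; medium contains 3 nM 6-alpha-fluorotestosterone. mRNA induction by RT-PCR/CE, positive direction vs DMSO.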

For experiment [7], the system named is frog Estrogen Receptor (ESR2), gene 100174814. Kind of experiment: ATG_frER2_XSP1: Attagene TRANS-FACTORIAL Multi-Species (XSP1) HepG2 Assay for frog Estrogen Receptor (ESR2) (AID 2283774). The gist of the method: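 HepG2, transient MRTU transfection (GAL4-UAS reporters, exogenous NR-Gal4 chimeras); 24 h compound exposure; 3 nM 6α-fluorotestosterone co-added; total RNA → RT-PCR → 6-FAM primer extension → HpaI → CE. Positive direction vs DMSO.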

In experiment [8] the test system is frog Estrogen Receptor (ESR1), gene 398734. Briefly: ATG_frER1_XSP1: Attagene TRANS-FACTORIAL Multi-Species (XSP1) HepG2 Assay for frog Estrogen Receptor (ESR1) (AID 2283777). The gist of the method:
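Transient MRTU transfection, HepG2 (human liver); 24 h dosing, 3 nM 6α-fluorotestosterone co-added; RNA → RT-PCR → 6-FAM labeling → CE; upward activity vs DMSO.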

In experiment [9] the test system is zebrafish Estrogen Receptor (ESR2A), gene 317734. Kind of experiment: ATG_zfER2a_XSP1: Attagene TRANS-FACTORIAL Multi-Species (XSP1) HepG2 Assay for zebrafish Estrogen Receptor (ESR2A) (AID 2283778). The method, boiled down:
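Transient transfection of HepG2 (human liver) with MRTU constructs; chemical dosing for 24 h; medium contained 3 nM 6-alpha-fluorotestosterone to partly stimulate AR. RT-PCR/CE fluorescence of reporter transcripts; positive direction vs DMSO.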

In experiment [10] the target is chicken Estrogen Receptor (ESR1), ESR1 (gene 396099) (UniProt P06212). Kind of experiment: ATG_chERa_XSP1: Attagene TRANS-FACTORIAL Multi-Species (XSP1) HepG2 Assay for chicken Estrogen Receptor (ESR1) (AID 2283779). The gist of the method:
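Read-out: fluorescent reporter mRNA fragments resolved by capillary electrophoresis after RT-PCR and HpaI digestion. Transfected HepG2 cells carried chimeric NR-Gal4 constructs, were dosed 24 h with 3 nM 6-alpha-fluorotestosterone added, and activity was fitted upward relative to DMSO.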

Experiment [11] has as its system turtle Estrogen Receptor (ESR1), gene 101933533. Kind of experiment: ATG_trERa_XSP1: Attagene TRANS-FACTORIAL Multi-Species (XSP1) HepG2 Assay for turtle Estrogen Receptor (ESR1) (AID 2283781). The gist of the method:
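Transfect HepG2 with reporter units → dose chemical 24 h (medium has 3 nM 6-alpha-fluorotestosterone) → isolate RNA, RT-PCR → FAM primer extension, HpaI digest → capillary electrophoresis; gain of signal vs DMSO.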

The nature of experiment [12]: STM_H9_NormalizedViability: Cytotoxicity Assessment at 120 hours in the Stemina devTOX quickPredict H9 human embryonic stem cell (hESC)-based Assay (AID 2283784). The method, boiled down: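 CellTiter-Fluor RFU, background-subtracted, expressed relative to 0.1% DMSO neutral control by plate. Pluripotent H9 cells; treatment with daily re-dosing. Plates carried 1uM methotrexate (positive) and 5 nM methotrexate (negative) references.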

For experiment [13], the target named is Estrogen receptor beta (Homo sapiens) (UniProt Q92731). Briefly: ATG_hERb_XSP1: Attagene TRANS-FACTORIAL Multi-Species (XSP1) HepG2 Assay for human Estrogen Receptor (ESR2) (AID 2283788). The method, boiled down: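 Transient MRTU transfection of HepG2; ERβ–GAL4 TRANS format; 24 h dosing; 3 nM 6α-fluorotestosterone co-added; RNA → RT-PCR → 6-FAM primer extension → CE; activity vs DMSO.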

The target in experiment [14] is GAL4 Transcription Factor (Internal Marker), GAL4 (gene 855828) (UniProt P04386). Briefly: ATG_GAL4_XSP1: Attagene TRANS-FACTORIAL Multi-Species (XSP1) HepG2 Assay for GAL4 Transcription Factor (Internal Marker) (AID 2283789). The method, boiled down:
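This background-control endpoint measures GAL4-driven reporter mRNA via RT-PCR and capillary electrophoresis of labelled fragments. Transiently transfected HepG2 cells were treated 24 h, with 3 nM 6-alpha-fluorotestosterone included, and gain-of-signal was fitted against DMSO.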

The subject of experiment [15] is frog Androgen Receptor (AR), gene 399456. Kind of experiment: ATG_frAR_XSP1: Attagene TRANS-FACTORIAL Multi-Species (XSP1) HepG2 Assay for frog Androgen Receptor (AR) (AID 2283770).
Experiment [16] has as its target Estrogen receptor (Homo sapiens) (UniProt P03372). Briefly: ATG_hERa_XSP1: Attagene TRANS-FACTORIAL Multi-Species (XSP1) HepG2 Assay for human Estrogen Receptor (ESR1) (AID 2283780). The gist of the method:
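Reporter transcripts from multiplexed GAL4-UAS units driven by NR-Gal4 chimeras in transiently transfected HepG2 were measured by RT-PCR with capillary electrophoresis 24 h post-dose, with 3 nM 6-alpha-fluorotestosterone present; gain-of-signal relative to DMSO.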

The subject of experiment [17] is turtle Androgen Receptor (AR), gene 101947425. Kind of experiment: ATG_trAR_XSP1: Attagene TRANS-FACTORIAL Multi-Species (XSP1) HepG2 Assay for turtle Androgen Receptor (AR) (AID 2283786). The gist of the method:
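Partial androgen stimulation is provided by 3 nM 6-alpha-fluorotestosterone in a multi-species trans-factorial panel expressing a turtle AR–GAL4 fusion in HepG2. After 24 h, reporter mRNA is measured by RT-PCR and capillary electrophoresis and fitted upward against DMSO.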

Experiment [18] in a line: ATG_M_06_XSP1: Attagene TRANS-FACTORIAL Multi-Species (XSP1) HepG2 Assay for M06 Transcription Factor (Internal Marker) (AID 2283790). The gist of the method:
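This background-control readout tracks M06 reporter mRNA, measured by RT-PCR and capillary electrophoresis. HepG2 cells transiently carrying the GAL4-UAS reporter panel were dosed for 24 h with 3 nM 6-alpha-fluorotestosterone added for partial AR stimulation; increases were scored relative to DMSO.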

The target in experiment [19] is AR (gene 367) (UniProt P10275). Briefly: ACEA_AR_agonist_80hr: ACEA Biosciences xCELLigence Real-Time Cell Analysis on Androgen Receptor Agonism for Proliferation (AID 2283783).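 Also: hits increase impedance growth signal above DMSO baseline.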 The gist of the method: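 Impedance (RT-CES) growth signal at 80 h post-dose; 22Rv1 cells, 8-pt 1:4 series, top 100 uM final, DMSO ≤0.5%; duplicate plates; gain-of-signal fit relative to DMSO baseline.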

Experiment [20] deals with AR (gene 367) (UniProt P10275). Briefly: ACEA_AR_antagonist_80hr: ACEA Biosciences xCELLigence Real-Time Cell Analysis on Androgen Receptor Antagonism for Proliferation (AID 2283787).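 Also: 22Rv1 human prostate cancer cells with growth followed by electrical impedance; hits lower the impedance growth signal relative to DMSO.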 The gist of the method:
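Measures real-time proliferation of 22Rv1 prostate cancer cells by electrode impedance at 80 hours after dosing. Test articles ran at eight concentrations (1:4 steps, top 100 uM final) in biological duplicate.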

Where “and” joins values, the source holds several entries; their conditions need not be identical. Identical values can stand only once. Records with an inconclusive call do not appear. Calls of active or inactive are those of the source. The calls were made as follows: active = hit-call score of the fitted dose curve at least 0.9, where 1 is the maximum; inconclusive = response in the unintended direction; inactive = score below 0.9.

Chain of AR (gene 367) (P10275 whole entry, looked up): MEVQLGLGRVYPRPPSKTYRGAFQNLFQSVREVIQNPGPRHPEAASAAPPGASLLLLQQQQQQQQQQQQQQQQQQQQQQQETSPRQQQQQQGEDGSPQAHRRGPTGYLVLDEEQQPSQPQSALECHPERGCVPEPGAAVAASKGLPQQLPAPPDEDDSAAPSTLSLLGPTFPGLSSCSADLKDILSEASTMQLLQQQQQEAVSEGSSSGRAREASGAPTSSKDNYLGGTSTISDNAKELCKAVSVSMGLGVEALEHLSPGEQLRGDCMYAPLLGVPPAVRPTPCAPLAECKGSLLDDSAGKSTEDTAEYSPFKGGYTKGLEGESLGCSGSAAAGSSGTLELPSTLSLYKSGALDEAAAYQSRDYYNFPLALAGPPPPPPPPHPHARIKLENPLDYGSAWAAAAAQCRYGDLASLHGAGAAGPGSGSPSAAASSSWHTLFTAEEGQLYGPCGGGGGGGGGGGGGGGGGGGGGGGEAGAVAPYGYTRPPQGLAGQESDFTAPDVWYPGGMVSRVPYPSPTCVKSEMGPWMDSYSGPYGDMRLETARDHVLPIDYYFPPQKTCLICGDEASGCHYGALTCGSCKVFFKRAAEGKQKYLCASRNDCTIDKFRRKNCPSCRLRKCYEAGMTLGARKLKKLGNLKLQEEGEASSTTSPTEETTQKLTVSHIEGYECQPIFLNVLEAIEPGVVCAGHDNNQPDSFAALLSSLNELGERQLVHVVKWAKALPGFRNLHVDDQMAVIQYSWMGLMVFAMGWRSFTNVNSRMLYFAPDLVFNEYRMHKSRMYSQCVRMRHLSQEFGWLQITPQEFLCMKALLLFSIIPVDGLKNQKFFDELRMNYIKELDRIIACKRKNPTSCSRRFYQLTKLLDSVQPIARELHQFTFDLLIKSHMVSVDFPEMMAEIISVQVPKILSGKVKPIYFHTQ
Chain of zebrafish Estrogen Receptor (ESR1), esr1 (gene 259252) (P57717 whole entry, looked up, the tested form may be a part): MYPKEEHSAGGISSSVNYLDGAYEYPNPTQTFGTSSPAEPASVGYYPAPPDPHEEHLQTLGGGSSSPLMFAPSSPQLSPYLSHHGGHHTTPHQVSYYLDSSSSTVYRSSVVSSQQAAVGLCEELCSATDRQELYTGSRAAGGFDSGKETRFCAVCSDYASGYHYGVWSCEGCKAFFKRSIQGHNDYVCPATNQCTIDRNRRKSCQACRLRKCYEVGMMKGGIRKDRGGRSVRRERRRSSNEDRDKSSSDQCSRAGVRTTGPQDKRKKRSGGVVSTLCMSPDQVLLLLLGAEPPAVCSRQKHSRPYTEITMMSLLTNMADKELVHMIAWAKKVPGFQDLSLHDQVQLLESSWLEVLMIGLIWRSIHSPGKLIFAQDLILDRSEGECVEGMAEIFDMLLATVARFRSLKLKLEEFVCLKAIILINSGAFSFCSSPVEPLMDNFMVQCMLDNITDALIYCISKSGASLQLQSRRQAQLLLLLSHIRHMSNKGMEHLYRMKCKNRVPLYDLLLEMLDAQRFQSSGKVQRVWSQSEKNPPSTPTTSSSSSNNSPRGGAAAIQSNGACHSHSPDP
Chain of chicken Estrogen Receptor (ESR1), ESR1 (gene 396099) (P06212 whole entry, looked up, the tested form may be a part): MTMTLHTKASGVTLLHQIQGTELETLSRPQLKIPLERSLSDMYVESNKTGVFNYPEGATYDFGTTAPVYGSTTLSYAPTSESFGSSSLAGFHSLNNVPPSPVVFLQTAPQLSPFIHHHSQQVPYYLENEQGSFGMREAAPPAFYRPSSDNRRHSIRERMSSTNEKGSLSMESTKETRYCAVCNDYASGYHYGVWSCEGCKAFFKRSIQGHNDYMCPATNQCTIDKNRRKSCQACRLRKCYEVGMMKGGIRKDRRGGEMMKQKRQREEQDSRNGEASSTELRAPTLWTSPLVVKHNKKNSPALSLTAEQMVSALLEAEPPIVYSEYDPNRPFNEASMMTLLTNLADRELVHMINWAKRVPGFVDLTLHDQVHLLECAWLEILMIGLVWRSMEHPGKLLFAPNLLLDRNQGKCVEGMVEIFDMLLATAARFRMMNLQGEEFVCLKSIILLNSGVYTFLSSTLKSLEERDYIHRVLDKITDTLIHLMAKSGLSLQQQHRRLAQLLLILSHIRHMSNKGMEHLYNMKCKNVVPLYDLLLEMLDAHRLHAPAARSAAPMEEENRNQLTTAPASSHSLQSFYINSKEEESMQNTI
Chain of Estrogen receptor (Homo sapiens) (P03372 whole entry, looked up, the tested form may be a part): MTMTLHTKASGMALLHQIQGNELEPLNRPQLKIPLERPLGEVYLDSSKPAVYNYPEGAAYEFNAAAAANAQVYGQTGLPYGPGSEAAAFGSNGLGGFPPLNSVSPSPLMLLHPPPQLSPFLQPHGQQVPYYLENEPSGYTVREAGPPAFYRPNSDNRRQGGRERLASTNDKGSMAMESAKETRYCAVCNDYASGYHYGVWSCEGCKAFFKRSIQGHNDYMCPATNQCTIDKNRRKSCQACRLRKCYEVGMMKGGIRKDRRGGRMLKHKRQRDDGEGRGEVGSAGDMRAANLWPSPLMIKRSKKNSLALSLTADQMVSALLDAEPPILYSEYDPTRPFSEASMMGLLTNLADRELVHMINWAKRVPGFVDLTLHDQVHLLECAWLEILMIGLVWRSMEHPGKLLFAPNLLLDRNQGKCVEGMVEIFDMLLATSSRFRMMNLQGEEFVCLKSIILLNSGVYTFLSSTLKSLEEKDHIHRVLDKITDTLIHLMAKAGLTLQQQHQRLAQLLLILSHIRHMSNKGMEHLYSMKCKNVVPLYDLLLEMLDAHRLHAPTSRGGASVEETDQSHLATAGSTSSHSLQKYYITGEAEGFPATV
Chain of GAL4 Transcription Factor (Internal Marker), GAL4 (gene 855828) (P04386 whole entry, looked up, the tested form may be a part): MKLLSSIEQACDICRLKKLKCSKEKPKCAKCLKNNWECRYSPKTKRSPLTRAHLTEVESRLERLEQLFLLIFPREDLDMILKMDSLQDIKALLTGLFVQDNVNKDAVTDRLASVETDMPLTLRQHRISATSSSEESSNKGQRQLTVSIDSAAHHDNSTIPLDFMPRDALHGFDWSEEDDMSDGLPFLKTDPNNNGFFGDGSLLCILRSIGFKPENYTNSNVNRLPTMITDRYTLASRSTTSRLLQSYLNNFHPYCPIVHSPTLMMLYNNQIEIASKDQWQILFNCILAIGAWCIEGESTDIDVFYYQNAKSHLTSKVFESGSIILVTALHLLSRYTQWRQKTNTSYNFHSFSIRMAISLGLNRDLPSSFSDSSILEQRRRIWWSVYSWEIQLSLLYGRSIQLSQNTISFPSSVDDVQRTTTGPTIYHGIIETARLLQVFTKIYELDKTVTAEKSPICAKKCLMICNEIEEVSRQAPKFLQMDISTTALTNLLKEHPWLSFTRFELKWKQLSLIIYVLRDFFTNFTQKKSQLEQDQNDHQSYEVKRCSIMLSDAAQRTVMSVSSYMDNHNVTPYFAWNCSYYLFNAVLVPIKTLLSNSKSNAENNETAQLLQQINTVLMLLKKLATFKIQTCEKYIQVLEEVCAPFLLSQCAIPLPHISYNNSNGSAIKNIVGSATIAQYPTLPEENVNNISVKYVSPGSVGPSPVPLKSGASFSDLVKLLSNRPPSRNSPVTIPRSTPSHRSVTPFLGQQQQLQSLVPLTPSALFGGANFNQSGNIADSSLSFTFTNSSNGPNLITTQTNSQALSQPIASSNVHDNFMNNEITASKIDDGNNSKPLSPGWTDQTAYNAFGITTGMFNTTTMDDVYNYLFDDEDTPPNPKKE
Chain of Estrogen receptor beta (Homo sapiens) (Q92731 whole entry, looked up, the tested form may be a part): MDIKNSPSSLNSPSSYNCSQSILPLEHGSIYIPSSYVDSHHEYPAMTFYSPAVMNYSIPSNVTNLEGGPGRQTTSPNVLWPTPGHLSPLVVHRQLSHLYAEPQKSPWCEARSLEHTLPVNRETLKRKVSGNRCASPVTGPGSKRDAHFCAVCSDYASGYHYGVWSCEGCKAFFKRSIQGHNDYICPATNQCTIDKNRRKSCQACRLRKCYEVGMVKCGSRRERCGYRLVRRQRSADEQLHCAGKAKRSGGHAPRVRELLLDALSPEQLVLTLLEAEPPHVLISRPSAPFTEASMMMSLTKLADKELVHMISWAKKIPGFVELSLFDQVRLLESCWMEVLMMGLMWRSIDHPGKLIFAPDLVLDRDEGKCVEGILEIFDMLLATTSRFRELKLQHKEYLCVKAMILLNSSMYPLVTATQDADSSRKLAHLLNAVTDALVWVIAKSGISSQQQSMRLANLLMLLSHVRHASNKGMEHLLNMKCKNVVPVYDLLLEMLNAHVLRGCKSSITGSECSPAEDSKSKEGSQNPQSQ

Consider `Cc1cc2c3c(c1)C(c1ccccc1)=N[C@@H](NC(=O)c1ccncc1)C(=O)N3CC2`, for which the concentration at half-maximal activity (AC50) in experiment [1] and in experiment [2] was 50000 nM (active) throughout. In [3], the outcome was inactive.
As to `Clc1ccc(C(c2ccccc2Cl)C(Cl)(Cl)Cl)cc1` (stereo not given), the compound was called inactive in experiment [4], in experiment [13] and in experiment [14]. In addition, the AC50 was 2480 nM (active) in [5]; 752 nM (active) in experiment [6]; 674 nM (active) in experiment [7]; 8750 nM (active) in experiment [1]; 12800 nM (active) in experiment [2]; 389 nM (active) in [8]. Also, the AC50 in experiment [9] is 679 nM (active); in experiment [10] it was 291 nM (active); in [11], 713 nM (active); in experiment [3], 42.8 µM (active) and 53.5 µM (active) and 50.9 µM (active); in experiment [12] it was 88700 nM (active).
`C[C@]12CCC(=O)C=C1CC[C@@H]1[C@@H]2CC[C@@]2(C)[C@H]1CC[C@]2(C)O`: the AC50 in experiment [15] is 3.8 nM (active); in [4], 0.293 nM (active); in experiment [5] it was 39.6 nM (active); in experiment [6] it was 5.69 nM (active); in experiment [7], 17.3 nM (active); in [8] it was 2.97 nM (active). Further, the concentration at half-maximal activity (AC50) was 2.72 nM (active) in [9]; 1.61 nM (active) in experiment [10]; 1.17 nM (active) in experiment [16]; 1.76 nM (active) in [11]; 1.8 nM (active) in experiment [17]. Besides, the result in [18] was inactive.
Regarding `CN(C)CCO`, the outcome in experiment [1] and in [2] was inactive.
With `C=CC(=O)NCNC(=O)C=C`, the outcome (in experiment [1]; in experiment [2]; with AR (gene 367) [19]; with AR (gene 367) [20]) was inactive. Moreover, the AC50 in [12] is 50000 nM (active).
On to `Clc1ccc(C(Cl)(Cl)Cl)cc1`, for which the call in [1] and in [2] was inactive. Also, the AC50 in experiment [12] was 83600 nM (active).
`CCSC(=O)N(CC)C1CCCCC1`: the compound was called inactive in [2], in [3] and in experiment [12].
As for `Cc1cccc(C)c1N`, the compound was called inactive in experiment [1] and in experiment [3].
In the case of `c1ccc(-c2ccccc2)cc1`, the result (in [1]; in [2]; in [3]; with AR (gene 367) [20]) was inactive.
On to `CCCCCCOC(=O)c1ccccc1C(=O)OCCCCCC`, for which the results for the AC50 in experiment [1] and in [2] were 43500 nM (active) and 50000 nM (active), respectively. In addition, the result in [3] and in [12] was inactive.
In the case of `O=C(O)C(F)(F)C(F)(F)C(F)(F)C(F)(F)C(F)(F)F`, the call in [2] and in experiment [3] was inactive.
Consider `C=CC(N)=O`, for which the compound was classed as inactive in experiment [1], in experiment [2] and in experiment [12].
Take `C1CC2OC2CC1C1CO1` (stereo not given): the compound was called inactive in experiment [1] and in experiment [2]. The AC50 in experiment [12] was 74500 nM (active).
